In ChEMBL document CHEMBL5606458, “ASAP - ZIKV NS2B-NS3 protease fluorescence single point” (2024):
Out of some 2,700 compounds screened, about 160 (5.9%) showed an effect of 50% or more. The sample as a whole holds a higher share of strong results than the screen did.

Target: Nonstructural protein 3 (Zika virus) (UniProt A0A024AXB9)
[1] = PRVABC59, Concentration 50.0 uM, Number of replicates 1.0
[2] = PRVABC59, Concentration 15.0 uM, Number of replicates 1.0

Nonstructural protein 3 (Zika virus), sequence (A0A024AXB9 as listed by the source): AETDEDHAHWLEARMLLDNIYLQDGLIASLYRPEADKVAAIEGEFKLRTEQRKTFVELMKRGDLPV

O=Cc1ccc(N2CCC(C(=O)NCCc3cc(F)cc(F)c3)CC2)cc1 was tested, and the inhibition [1] was 19.3%.
With N#Cc1cccc(NC(=O)c2cccc(OCc3c(Cl)cccc3Cl)c2)c1 the inhibition (PRVABC59, Concentration 49.5 uM, Number of replicates 2.0, Standard deviation 1.7651619405536074 %) was 6.21%, the inhibition (PRVABC59, Concentration 99.01 uM, Number of replicates 2.0, Standard deviation 1.834624667346594 %) was 10% and the inhibition (PRVABC59, Concentration 198.0 uM, Number of replicates 2.0, Standard deviation 2.6293560952864428 %) was 8.42%.
For O=C(NCc1ccccc1Oc1ccccc1)c1cc(Cl)ccc1NS(=O)(=O)c1ccc(Oc2ccccc2Cl)cc1, the inhibition [2] was 15.7%.
Compound O=Cc1ccc(N2CCC(C(=O)NCCN3C(=O)CSC3=O)CC2)cc1 has an inhibition [1] of 24.5%.
In the case of Cc1cc(CO)c2cccc(NC(=O)CCC3CCNCC3)c2n1, the inhibition (PRVABC59, Concentration 49.95 uM, Number of replicates 2.0, Standard deviation 0.05519955890732387 %) was 98.6% and the inhibition (PRVABC59, Concentration 99.9 uM, Number of replicates 2.0, Standard deviation 0.045159842417240824 %) was 96.7%.
Work on Cc1cc(CO)c2cccc(NC(=O)CC3CNC3)c2n1 yielded an inhibition (PRVABC59, Concentration 49.95 uM, Number of replicates 2.0, Standard deviation 1.5957700474656553 %) of -6.72% and an inhibition (PRVABC59, Concentration 99.9 uM, Number of replicates 2.0, Standard deviation 1.1039918524960535 %) of -6.98%.
Cc1cc(CO)c2cccc(Cc3cccc(NC(=O)CCC4CCNCC4)c3)c2n1 showed an inhibition (PRVABC59, Concentration 49.95 uM, Number of replicates 2.0, Standard deviation 0.07125447361688171 %) of 70.2% and an inhibition (PRVABC59, Concentration 99.9 uM, Number of replicates 2.0, Standard deviation 0.2799306012648679 %) of 94.6%.
Cc1cc(CO)c2cccc(NC(=O)Cc3c(C)c4c(=O)[nH]n(C)c4[nH]c3=O)c2n1 showed an inhibition (PRVABC59, Concentration 49.95 uM, Number of replicates 2.0, Standard deviation 0.16559867672197162 %) of 15% and an inhibition (PRVABC59, Concentration 99.9 uM, Number of replicates 2.0, Standard deviation 1.570678848435362 %) of 29.8%.
Cc1cc(CO)c2cccc(NC(=O)CC3CCNCC3)c2n1 showed an inhibition (PRVABC59, Concentration 49.95 uM, Number of replicates 2.0, Standard deviation 2.2586421938534733 %) of 41.5% and an inhibition (PRVABC59, Concentration 99.9 uM, Number of replicates 2.0, Standard deviation 1.48045087514324 %) of 81%.
Work on Cc1cc(CO)c2cccc(Cc3ccccc3NC(=O)CCC3CCNCC3)c2n1 yielded an inhibition (PRVABC59, Concentration 49.95 uM, Number of replicates 2.0, Standard deviation 0.020358613704702253 %) of 4.96% and an inhibition (PRVABC59, Concentration 99.9 uM, Number of replicates 2.0, Standard deviation 1.9188023762412802 %) of 26.8%.
Compound Cc1cc(CO)c2cccc(NCC3CCNCC3)c2n1 has an inhibition (PRVABC59, Concentration 99.9 uM, Number of replicates 2.0, Standard deviation 2.951218090372617 %) of -5.37%.
Cc1cc(CO)c2cccc(Cc3cccc(NC(=O)CNC4CC4)c3)c2n1 was tested, and the inhibition (PRVABC59, Concentration 49.95 uM, Number of replicates 2.0, Standard deviation 2.20382385319093 %) was -2.08% and the inhibition (PRVABC59, Concentration 99.9 uM, Number of replicates 2.0, Standard deviation 2.3107066172874657 %) was 1.16%.
For Cc1cc(CO)c2cccc(Cc3cccc(NC(=O)C[C@H]4CCCN4)c3)c2n1, the inhibition (PRVABC59, Concentration 49.95 uM, Number of replicates 2.0, Standard deviation 0.1706171862678608 %) was -9.82%.
Compound Cc1cc(CO)c2cccc(NC(=O)C[C@H]3CCCN3)c2n1 has an inhibition (PRVABC59, Concentration 49.95 uM, Number of replicates 2.0, Standard deviation 2.649580260544395 %) of 3.54% and an inhibition (PRVABC59, Concentration 99.9 uM, Number of replicates 2.0, Standard deviation 2.639543831508496 %) of 13.9%.
Compound Cc1cc(CO)c2cccc(Cc3cccc(NC(=O)Cc4c(C)c5c(=O)[nH]n(C)c5[nH]c4=O)c3)c2n1 has an inhibition (PRVABC59, Concentration 49.95 uM, Number of replicates 2.0, Standard deviation 0.9685022100006885 %) of 29.7% and an inhibition (PRVABC59, Concentration 99.9 uM, Number of replicates 2.0, Standard deviation 0.32116033435216484 %) of 54.1%.
Work on Cc1cc(CO)c2cccc(Cc3ccccc3NC(=O)Cc3c(C)c4c(=O)[nH]n(C)c4[nH]c3=O)c2n1 yielded an inhibition (PRVABC59, Concentration 49.95 uM, Number of replicates 2.0, Standard deviation 2.3870518401485845 %) of 19.5% and an inhibition (PRVABC59, Concentration 99.9 uM, Number of replicates 2.0, Standard deviation 1.6185118125725577 %) of 39.4%.
Cc1cc(CO)c2cccc(Cc3ccccc3C(=O)N3CCO[C@@H](CN)C3)c2n1 gave an inhibition (PRVABC59, Concentration 99.9 uM, Number of replicates 2.0, Standard deviation 2.9992587541792743 %) of -6.8%.
O=Cc1ccc(N2CCC(C(=O)Nc3cc(Cl)c(F)cc3F)CC2)cc1 was tested, and the inhibition [1] was 26.1%.
Compound COc1ccccc1N1CCN(C(=O)c2cc(Cl)ccc2NS(=O)(=O)c2ccc(Oc3ccccc3Cl)cc2)CC1 has an inhibition [2] of 8.47%.
With O=Cc1ccc(N2CCC(C(=O)Nc3ncc(F)cc3Br)CC2)cc1 the inhibition [1] was 19.1%.
C[C@@H](NC(=O)OCc1ccccc1)C(=O)Nc1cccc(CN)c1 gave an inhibition (PRVABC59, Concentration 49.5 uM, Number of replicates 2.0, Standard deviation 0.22300909071478295 %) of -5.65%, an inhibition (PRVABC59, Concentration 99.01 uM, Number of replicates 2.0, Standard deviation 0.06482809074333463 %) of -3.85% and an inhibition (PRVABC59, Concentration 198.0 uM, Number of replicates 2.0, Standard deviation 0.9413049329503056 %) of -1.69%.
For CCOc1ccc(CNC(=O)c2cc(Cl)ccc2NS(=O)(=O)c2ccc(Oc3ccccc3Cl)cc2)cc1, the inhibition [2] was 30.8%.
For Cc1cc(CO)c2cccc(Cc3ccccc3C(=O)N3CC[C@@H](O)C3)c2n1, the inhibition (PRVABC59, Concentration 49.95 uM, Number of replicates 2.0, Standard deviation 0.18876460771228748 %) was -8.95% and the inhibition (PRVABC59, Concentration 99.9 uM, Number of replicates 2.0, Standard deviation 1.2164824655212059 %) was -7.58%.
Cc1cc(CO)c2cccc(Cc3cccc(C(=O)N4CCC(C(=O)O)CC4)c3)c2n1 was tested, and the inhibition (PRVABC59, Concentration 49.95 uM, Number of replicates 2.0, Standard deviation 0.6921367263576601 %) was -3.78% and the inhibition (PRVABC59, Concentration 99.9 uM, Number of replicates 2.0, Standard deviation 0.04719115192807187 %) was -2.12%.
For Cc1cc(CO)c2cccc(Cc3ccccc3C(=O)N3CCC(CN)CC3)c2n1, the inhibition (PRVABC59, Concentration 49.95 uM, Number of replicates 2.0, Standard deviation 5.668177927575499 %) was 56.2% and the inhibition (PRVABC59, Concentration 99.9 uM, Number of replicates 2.0, Standard deviation 1.410491152712613 %) was 37.7%.
Cc1cc(CO)c2cccc(Cc3cccc(C(=O)N4CCC(CN)CC4)c3)c2n1 was tested, and the inhibition (PRVABC59, Concentration 49.95 uM, Number of replicates 2.0, Standard deviation 0.3303341859864401 %) was 94.6% and the inhibition (PRVABC59, Concentration 99.9 uM, Number of replicates 2.0, Standard deviation 0.3198467013777773 %) was 90.9%.
With Cc1cc(CO)c2cccc(Cc3ccccc3C(=O)N3CCC(C(=O)O)CC3)c2n1 the inhibition (PRVABC59, Concentration 49.95 uM, Number of replicates 2.0, Standard deviation 1.0591789629357544 %) was -4.89% and the inhibition (PRVABC59, Concentration 99.9 uM, Number of replicates 2.0, Standard deviation 2.3071221964090083 %) was -5.26%.
With Cc1cc(CO)c2cccc(Cc3cccc(C(=O)N4CC[C@@H](CO)C4)c3)c2n1 the inhibition (PRVABC59, Concentration 49.95 uM, Number of replicates 2.0, Standard deviation 1.594011680945781 %) was -6.14% and the inhibition (PRVABC59, Concentration 99.9 uM, Number of replicates 2.0, Standard deviation 1.5520642713220405 %) was 3.44%.
O=C(N[C@H]1CC(=O)N(Cc2ccccc2)C1)c1cc(Cl)ccc1NS(=O)(=O)c1ccc(Oc2ccccc2Cl)cc1 gave an inhibition [2] of 22%.
In the case of Cc1cc(CO)c2cccc(Cc3cccc(C(=O)NCc4c(C)noc4C)c3)c2n1, the inhibition (PRVABC59, Concentration 49.95 uM, Number of replicates 2.0, Standard deviation 0.6344586798768046 %) was -2.24% and the inhibition (PRVABC59, Concentration 99.9 uM, Number of replicates 2.0, Standard deviation 0.2674164432987103 %) was 1.65%.
For O=C(c1cc(Cl)ccc1NS(=O)(=O)c1ccc(Oc2ccccc2Cl)cc1)N1CCN(C(=O)[C@H]2COc3ccccc3O2)CC1, the inhibition [2] was 19.2%.
For Cn1cc(NC(=O)c2ccccc2C(F)(F)F)c(-c2ccccc2CO)n1, the inhibition (PRVABC59, Concentration 49.5 uM, Number of replicates 2.0, Standard deviation 1.1938974234704913 %) was -0.442%, the inhibition (PRVABC59, Concentration 99.01 uM, Number of replicates 2.0, Standard deviation 1.523480341882225 %) was 1.31% and the inhibition (PRVABC59, Concentration 198.0 uM, Number of replicates 2.0, Standard deviation 2.1372444344514228 %) was 2.85%.
With Cc1cc(Cl)c2c(N)ccc(C)c2n1 the inhibition (PRVABC59, Concentration 49.95 uM, Number of replicates 2.0, Standard deviation 1.4741281735170297 %) was 80.8% and the inhibition (PRVABC59, Concentration 99.9 uM, Number of replicates 2.0, Standard deviation 0.2024559271573544 %) was 83.6%.
Cc1cc(Cl)c2cccc(N)c2n1 gave an inhibition (PRVABC59, Concentration 49.95 uM, Number of replicates 2.0, Standard deviation 7.781875381379218 %) of 5.79% and an inhibition (PRVABC59, Concentration 99.9 uM, Number of replicates 2.0, Standard deviation 5.7320152302040395 %) of 14.4%.
Cc1cc(N)c2c(Cl)ccc(Cl)c2n1 was tested, and the inhibition (PRVABC59, Concentration 49.95 uM, Number of replicates 2.0, Standard deviation 14.266771188329304 %) was -9.58%.
Compound O=Cc1ccc(N2CCC(C(=O)NCc3c(F)cc(F)c(F)c3F)CC2)cc1 has an inhibition (PRVABC59, Concentration 10.0 uM, Number of replicates 1.0) of 22.5%.
COc1ccc(CN2CCC(c3c[nH]c4cccnc34)CC2)cc1 gave an inhibition (PRVABC59, Concentration 49.5 uM, Number of replicates 2.0, Standard deviation 0.21004326604655832 %) of 0.598%, an inhibition (PRVABC59, Concentration 99.01 uM, Number of replicates 2.0, Standard deviation 0.8142417098777236 %) of 6.55% and an inhibition (PRVABC59, Concentration 198.0 uM, Number of replicates 2.0, Standard deviation 1.1254172872302635 %) of 14.8%.
In the case of O=Cc1ccc(N2CCC(C(=O)N(Cc3cnn(-c4ccccc4)c3)C3CC3)CC2)cc1, the inhibition [1] was 26.1%.
